About 83,000 compounds went through this panel and 20% of them were active in at least one assay; those are over-represented in the sample as a whole.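 Note: values are percent growth. 100 is the growth of untreated cells, values between 100 and 0 indicate rising inhibition; between -100 and 0 indicates cell death.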 Values without a mark were called inactive. Calls of active or inactive are those of the source.

The test system of this test is MDA-MB-435 melanoma. Briefly: NCI-60 one-dose screen, 48 h (100 = growth as untreated, 0 = no growth, -100 = all killed). As to conditions: 10 µM unless noted. As to the method: Growth inhibition of the MDA-MB-435 human Melanoma tumor cell line is measured as a screen for anti-cancer activity. Cells are grown in 96 well plates and exposed to the test compound for 48 hours. Compounds are tested at a single concentration, which is 10^-5 M for most compounds. The reported endpoint is percent growth (GI% or GIPRCNT), where numbers from 0 - 100% represent growth inhibition, and numbers from -100% - 0 represent cell death. For example, a value of 40 represents 60% growth inhibition. A value of 0 means no net growth occurred over the course of the experiment. A value of -40 indicates 40% of cells at the beginning of the experiment died by the end of the experiment. A value of -100 means all cells are dead at the end of the experiment.
NCI-60 Human Tumor Cell Lines Screen was performed using the standard one-dose NCI protocol, which is described in more detail at https://dtp.cancer.gov/discovery_development/nci-60/default.htm.
Compounds with GIPRCNT values below 10 were considered active. Activity score was based on GIPRCNT using the following formula: […]
Score is 0 for GIPRCNT values of 100 or above, 50 for GIPRCNT values of 0, and 100 for GIPRCNT values of -100.
As for `CNC(=O)c1cc(COc2nnc(Nc3ccc(Cl)cc3)c3ccoc23)ccn1`, the growth is 73.2%. The value for `CCC1(/C=N/NC(N)=S)NC(=O)NC1=O` (stereo not given) was 105%; that for `O=C1CSC(c2c(F)cccc2Cl)N1NC(=O)C(O)(c1ccccc1)c1ccccc1` (stereo not given) was 104%. `CN1CCC(COc2cnc(-c3cccc(Cn4nc(-c5cccc(C#N)c5)ccc4=O)c3)nc2)CC1`: the growth was 53.8%. In the case of `Cc1cc(Oc2ccccc2)ccc1Nc1ncnc2ccc(-c3cnc(Cl)c(NS(C)(=O)=O)c3)cc12`, the growth was 17.9%. In the case of `N#CC1(C#N)C(c2cccs2)NC(c2cccs2)C1(C#N)C#N` (stereo not given), the growth is 107%.

As for `CNC(=O)c1cc(Oc2ccc3nc(NC(=O)Nc4ccc(Cl)c(C(F)(F)F)c4)sc3c2)ccn1`, the growth is 12.9%.

`Cc1ccc(Nc2nccc(N(C)c3ccc4c(C)n(C)nc4c3)n2)cc1S(N)(=O)=O`: the growth is 19.3%. The value for `Nc1c2c(c(O)c3c1=C(CO)C=N3)=NCCS2` was -82% (active). As to `Cc1cc(-c2cc(O)ccc2Cl)cc2nnc(Nc3ccc(OCCN4CCCC4)cc3)nc12`, the growth was -73.3% (active).

With `c1cn2cc(-c3ccc4cn[nH]c4c3)nc(Nc3ccc(N4CCOCC4)cc3)c2n1`, the growth is 76.8%. The value for `CN1C/C=C\CCOc2cccc(c2)-c2ccnc(n2)Nc2cccc(c2)C1` was -85.2% (active). `O=C1C=CC2(NN=C(c3ccccc3)N2c2ccccc2)c2cccc(O)c21` (stereo not given): the growth was -92.4% (active). Take `Cc1ccc(N=C2CSc3nnc(-c4csc5c4CCCC5)n3N2)cc1`: the growth is -25.1% (active).

Consider `O=C(CNc1nc(-c2ccc(Cl)cc2)cs1)Nc1ccc(-c2nc3ccccc3s2)cc1`, for which the growth is 104%. The value for `CCc1cc2c(cc1N1CCC(N3CCOCC3)CC1)C(C)(C)c1[nH]c3cc(C#N)ccc3c1C2=O` was 5.08% (active); that for `O=C(Cn1ccnc1)Nc1ccc(-c2nc3ccccc3s2)cc1` was 81.6%; that for `CC1(C)NC(=O)c2[nH]c3c(Cl)c(Cl)ccc3c2C1C#N` (stereo not given) was 88.1%. Take `CCc1ccc(C2=C(O)C(=O)C(c3ccc(CC)cc3)=C(O)C2=O)cc1`: the growth was 3.73% (active).

Take `COc1cc2ncnc(Oc3cccc(NC(=O)Nc4cc(C(C)(C)C(F)(F)F)on4)c3)c2cc1OC`: the growth is 13.3%.

As to `CC(C)[C@@H]1CC[C@]2(CO2)[C@@H]2C(=O)OCC(C(=O)O)=C[C@H]21`, the growth was -6.19% (active). On to `CNC(=O)c1cc(Oc2cccc3nc(Nc4ccc(Oc5ccccc5)cc4)ccc23)ccn1`, for which the growth is 66.1%. Then `C=CC(=O)N1CCC[C@H](n2c(=O)n(-c3ccc(Oc4ccccc4)cc3)c3c(N)ncnc32)C1`, with 101%. The value for `Cn1nccc1Nc1nccc(-c2ccn([C@H](CO)c3ccc(Cl)c(F)c3)c(=O)c2)n1` was 55.4%; that for `CNC(=O)c1cccc2cc(Oc3ccnc4cc(OCC5(N)CC5)c(OC)cc34)ccc12` was 24.1%; that for `CCN(CCN(C)C)C(=O)CNCc1cc(C(N)=O)ccn1` was 110%.

Regarding `CCNCCNc1cc(-c2ccc(Cl)c(Cl)c2)c(C#N)c2nc3ccccc3n12`, the growth was -95% (active). Then `O=C(c1ccccc1)C(c1ccccc1)N1CCOCC1` (stereo not given), with 109%; and `NC1=Nc2ccccc2N(O)N1`, with 106%; and `Cc1c(CN2CCN(C(=O)[C@H](C)O)CC2)sc2c(N3CCOCC3)nc(-c3cnc(N)nc3)nc12`, with -9.11% (active).

Regarding `CCCCCCCC(=O)SCC/C=C/[C@@H]1CC(=O)NCc2cccc(n2)C2=N[C@@](C)(CS2)C(=O)N[C@@H](C(C)C)C(=O)O1`, the growth was -9.48% (active).

As to `COc1cc2cc(NCc3ccc(Cl)cc3)nc(C)c2cc1OC`, the growth is 10.9%. The value for `COc1cc2ncnc(Nc3ccc(O)cc3)c2cc1OC` was 91.6%; that for `COc1ccc(C(=O)c2cc(OC)c(OC)c(OC)c2)cc1/C=C/C(=O)c1ccc(F)cc1` was 60.5%. The value for `COc1cc2ncnc3c2cc1OCCCCCN(C)Cc1ccc(Br)cc1N3` was 72.3%; that for `O=C(Cn1cncn1)Nc1ccc(-c2nc3ccccc3s2)cc1` was 105%; that for `O=C1CCC(=O)CC1` was 102%. The value for `O=C(O)c1ccc2c(c1)nc(Nc1cccc(Cl)c1)c1ccncc12` was 5.4% (active).

For the compound `COc1cc(NC2CCC(=O)N2c2ccc(Cl)cc2Cl)cc(OC)c1OC` (stereo not given), the growth is 94.9%. Then `Brc1ccc([I+]c2ccc(Br)cc2)cc1`, with 19.5%.
